High-throughput results as filed in PubChem.
NPC1 prom act = activates the NPC1 promoter; Huh7 NPC1 promoter luciferase reporter, 24 h; Potency, µM (titrated, usually from 9.22 µM), for the others: at the top dose activation, actives largely listed as activators; 320,000 compounds, 2.4% hits; AID 485313; note: % of control where 0% means no effect; nearly all actives have a fitted effect of over 60% in size
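In 1536-well qHTS, Huh7 cells harboring an NPC1 promoter–luciferase construct received compound for 24 h; activation was quantified by luminescence following luciferase reagent addition.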
SMN2 splice up = increases expression of the SMN2 splice variant. HEK293 SMN2-luciferase splicing reporter, luminescence, 30-36 h. Potency, µM (top dose mostly 46.1 µM), for inactives: at the top dose activity change, positive = activation, usual class: activators. 210,000 compounds, 2.8% hits; note: % of control where 0% means no effect; nearly all actives have a fitted effect of over 55% in size
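HEK293 cells carry an SMN2 […]–luciferase reporter in which exon 7 inclusion puts luciferase in frame. Cells were plated 10-12 h before compound addition, then incubated 30-36 h at 37C. ONE-Glo luminescence was read; sodium butyrate at 4.5 mM final served as control.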
Rab9 prom act = Rab9 promoter activation | Potency, µM (series often up to 9.22 µM), without a hit: at the top dose activation, negative = inhibition, actives largely listed as activators | AID 485297 | 320,000 compounds, 2.8% hits | Huh7 Rab9 promoter-luciferase reporter, luminescence, 24 h; note: % of control where 0% means no effect; nearly all actives have a fitted effect of over 60% in size
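Quantitative HTS format; Huh7 Rab9-luciferase reporter cells (1500/well) receive compound 2 h post-plating, incubate 24 h at 37 °C, then get luciferase reagent for 10 min before luminescence reading.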
p53 reactivation = restores transcriptional activity of mutant p53; 320,000 compounds, 0.063% hits; H1299 p53-A138V BP100-luciferase reporter, luminescence, 24 h; Potency, µM (doses to about 92.2 µM), without a hit: at the highest dose activity change, positive = activation, actives largely listed as activators; note: % of control where 0% means no effect; nearly all actives have a fitted effect of over 45% in size
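p53-null H1299 cells stably carrying temperature-sensitive p53-A138V and a BP100-luciferase reporter were pinned with compounds (4-point, 1:5 series) and held 24 hrs at 37 deg C. Luminescence was read 10 min after detection reagent.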
ELG1 genotoxic = inducers of genotoxicity in HEK293T ELG1-luciferase cells; 330,000 compounds, 1.3% hits; HEK293T ELG1-luciferase reporter, luminescence, 16 h; Potency, µM (series often up to 46 µM), without a hit: top-dose activity change, positive = activation, most hits filed as activators; AID 504466; note: % of control where 0% means no effect; nearly all actives have a fitted effect of over 60% in size
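HEK293T cells expressing luciferase-tagged ELG1 were exposed to compound or DMSO vehicle for 16 hr at 37 °C and 5% CO2. Luciferase activity was then measured with ONE-Glo after 30 min at room temperature.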
FLuc modulator = inhibits or activates purified firefly luciferase, miR-21 counter-screen; AID 588342; P08659; 360,000 compounds, 6.9% hits; purified FLuc, Km substrates, luminescence inhibition; Potency, µM (doses to about 57.5 µM), for inactives: top-dose activity change, negative = inhibition, most hits filed as inhibitors;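 note: plate controls were vehicle for no effect and reference inhibitor for full effect; nearly all actives have a fitted effect of over 55% in size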
Target sequence (P08659 whole entry, looked up): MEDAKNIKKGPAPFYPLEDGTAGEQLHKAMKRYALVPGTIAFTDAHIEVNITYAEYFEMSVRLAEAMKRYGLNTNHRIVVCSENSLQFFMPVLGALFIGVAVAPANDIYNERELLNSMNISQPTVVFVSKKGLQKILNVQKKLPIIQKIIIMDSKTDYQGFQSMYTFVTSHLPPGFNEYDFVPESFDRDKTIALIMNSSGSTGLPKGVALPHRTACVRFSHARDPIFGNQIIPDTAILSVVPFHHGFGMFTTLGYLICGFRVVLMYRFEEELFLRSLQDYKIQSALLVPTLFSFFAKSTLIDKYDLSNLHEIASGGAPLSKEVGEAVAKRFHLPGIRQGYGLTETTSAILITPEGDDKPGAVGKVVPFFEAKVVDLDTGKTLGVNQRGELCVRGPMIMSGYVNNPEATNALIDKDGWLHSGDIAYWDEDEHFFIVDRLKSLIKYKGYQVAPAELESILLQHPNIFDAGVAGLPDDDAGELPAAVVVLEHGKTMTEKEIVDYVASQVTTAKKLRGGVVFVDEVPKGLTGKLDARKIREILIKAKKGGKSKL
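Purified P. pyralis luciferase (10nM final) with 10uM D-luciferin and 10uM ATP (Km levels) in 50mM Tris acetate pH 7.5, 10mM Mg acetate, 0.01% Tween-20, 0.05% BSA; qHTS 6-point titration, ~60 µM downward; luminescence read.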
The depositor's hits bear a star; ? = inconclusive; . = not tested or not shown; [ ] = another dose, or the depositor's remark. Rows were chosen to be rich in hits. Some 7.3% of all compounds tested hit in one or more screens of this group. Calls come from the whole dose curve; as a rule, active = well fitted curve in the direction sought with a large enough effect; inconclusive = small, poorly fitted or top-dose-only effect, or another doubt; inactive = no such curve, though single readings can be large; an effect the other way counts as inactive or inconclusive. Potency is the fitted concentration of half-maximal effect.

SMILES	NPC1 prom act	SMN2 splice up	Rab9 prom act	p53 reactivation	ELG1 genotoxic	FLuc modulator
COc1ccc(/C=N/NC(=O)c2ccc3c(c2)OCCO3)cc1[N+](=O)[O-]	8%	-6%	-1%	12%	12%	1%
CC(=O)Nc1nc(=O)c2ccccc2s1	1%	18%	3%	-7%	0%	-1%
NC1=NC(=Nc2ccc(Cl)cc2)c2ccccc21	-2%	7%	-5%	?	17%	7.6µM*
O=C(COC(=O)Cc1ccc(S(=O)(=O)N2CCOCC2)s1)Nc1ccc([N+](=O)[O-])cc1	-6%	.	-2%	-7%	1%	2%
Nc1nc(NC(=O)CCC(=O)O)nn1-c1ccccc1	-1%	.	0%	-2%	1%	-14%
CCOC(=O)c1c(C)[nH]c(N=Nc2ccc(C)cc2)c1C	1µM*	13µM*	1.4µM*	?	3.2µM*	3.8µM*
COc1ccccc1CN1CCCC2(CCN(C(=O)c3cc(C(F)(F)F)cc(C(F)(F)F)c3)CC2)C1	.	-5%	.	.	.	.
Cc1nc2ccccc2c(=O)n1/N=C/c1ccc(O)c(O)c1O	2%	.	-2%	5%	-3%	?
CCOc1ccc(-n2cc(-c3ccccc3)c3c(N4CCN(c5ccccc5OC)CC4)ncnc32)cc1	.	.	.	.	.	1%
COc1ccccc1N1CCN(C(=O)c2ccc3c(c2)N(Cc2ccccc2)C(=O)c2ccccc2S3(=O)=O)CC1	.	-22%	.	.	.	1%
Cc1cccnc1NC(=S)Nc1ccc(F)cc1F	0%	.	18%	8%	-1%	?
O=C(/C=C/c1ccccc1Cl)N1CCN(c2ncccn2)CC1	-2%	-7%	-6%	-2%	1%	?
O=C(CSc1nnc(NC(=O)c2ccco2)s1)Nc1ccc2c(c1)OCCO2	9%	6%	0%	?	13%	13µM*
Cc1ccc(Nc2cc(C)nc3ncnn23)c(C)c1	-5%	.	1%	.	4%	3%
Cc1cc(O)c(C(=O)/C=C/c2cccc([N+](=O)[O-])c2)c(=O)o1	-13%	.	-16%	0%	1%	21µM*
O=C(Nc1cccnc1)c1ccc(-c2ccccc2)cc1	?	-2%	?	6%	?	2.4µM*
CCOC(=O)C1=C(NC(=O)c2ccc(Br)o2)Nc2ccccc2N=C1	3%	3%	10%	-12%	-2%	-8%
CCC(C)(C)C(=O)Nc1cccc(Cl)c1C	-4%	10%	1%	7%	-2%	1%
CCNC(=O)c1ccc(CSc2nc3ccccc3s2)cc1	6%	.	-1%	0%	11%	5.4µM*
Cc1nn(-c2ccc(Br)cc2)c(=O)c2ccccc12	?	.	2.8µM*	26%	23%	8.5µM*
CCOc1ccc(Nc2nc(NCC3CCCO3)c3ccccc3n2)cc1 (configuration not stated)	-33%	-74%	-26%	9%	-7%	?
COc1ccc(/C=C(/CC(=O)Nc2ccccc2)c2nc3ccccc3s2)cc1	13%	-22%	27%	?	9%	21µM*
Cc1ccc(NC(=O)c2ccc([N+](=O)[O-])cc2Cl)nc1	2.5µM*	5µM*	2.8µM*	?	?	12µM*
Cn1nccc1C(=O)N/N=C/c1c(O)ccc2ccccc12	-29%	.	-42%	?	?	?
COc1cccc(-c2ncc3ccccn23)c1	4µM*	14µM*	2.8µM*	?	?	8.5µM*
SMILES	NPC1 prom act	SMN2 splice up	Rab9 prom act	p53 reactivation	ELG1 genotoxic	FLuc modulator
CC(C)(C)c1ccc(Cn2c(=O)cnc3ccccc32)cc1	-1%	.	-1%	13%	?	15µM*
C/C(=N\NC(=O)c1ccccn1)c1ccc(Cl)cc1	0.79µM*	.	0.56µM*	3%	?	2.4µM*
Cc1ccc2nc3ccc(N4CCN(C)CC4)nn3c(=O)c2c1	1.6µM*	.	3.5µM*	16%	?	6µM*
CC(=Nc1cccc(O)c1)c1sc2ccccc2c1O	29%	18µM*	?	?	1.6µM*	1.7µM*
Cc1cccc(N2CCN(S(=O)(=O)c3ccc(F)c(C(=O)Nc4ccc(C(C)C)cc4)c3)CC2)c1C	.	.	.	.	.	2%
Clc1nc(-c2cccnc2)nc2scc(-c3ccccc3)c12	?	15%	28%	16%	?	12µM*
O=C(NNC(=S)Nc1ccc(F)cc1F)c1ccco1	?	.	?	?	11%	-16%
Nc1n[nH]c(N)c1N=Nc1ccc(Cl)cc1	9%	16%	22%	?	?	15µM*
O=C(NC(=S)Nc1ccc2nc[nH]c2c1)c1ccccc1	2.8µM*	.	4µM*	?	?	?
COc1ccc2c(c1)CC/C(=C\c1ccc(OC)c(Cn3cccn3)c1)C2=O	-3%	-48%	8%	6%	-22%	13µM*
COc1cc(SC)ccc1C(=O)NCC1CCCCC1	30%	.	20%	?	?	15µM*
COc1ccc(N2CCN(C(=O)Cc3c(C(=O)O)c(C)cn3C)CC2)cc1	.	.	.	.	.	-7%
CC(C)C(=O)Nc1nc(-c2ccc3c(c2)CCN3C(=O)C2CC2)cs1	?	.	?	12%	4%	15µM*
COc1ccc(NC(=S)c2ccncc2)cc1	-2%	-50%	-11%	5%	0%	0%
O=C(Nc1cccnc1)c1cc(-c2cccc(Br)c2)nc2ccccc12	-4%	.	0%	-28%	-18%	?
C/C(=N\NC(=O)c1ccc(O)cc1)c1ccc2c(c1)OCCO2	22%	.	28%	?	?	13µM*
Cc1cc(C=C2C(=O)c3ccccc3C2=O)c(C)n1C	1%	?	0%	?	?	3µM*
CCOC(=O)c1[nH]c2c(c1Cc1ccccc1OC)C(=O)CC(c1ccc(OCC)cc1)C2 (configuration not stated)	.	-5%	.	.	.	0%
CCOC(=O)N/N=C/c1cc(C)n(-c2ccccc2)c1C	24%	-15%[1.84 µM]	?	?	?	11µM*
COC(=O)N/N=C(\C)c1ccco1	-2%	-1%	3%	3%	-9%	-2%
CN(C)c1ccc(-c2ccc3ncnc(NCc4ccccc4)c3c2)cc1	.	-5%	.	.	.	.
O=c1c2oc3ccccc3c2n(Cc2ccc(Cl)cc2)c(=O)n1Cc1ccccc1	.	.	.	.	.	-2%
Nc1nc2ccc(O)cc2s1	-1%	1%	3%	?	1%	-1%
COc1ccc(NC(=O)NCCn2nnc3cc(S(=O)(=O)N(C)C)ccc32)cc1	.	.	.	.	.	-2%
CC(C)n1c(NCc2ccc(N(C)C)cc2)nc2ccccc21	0%	-6%	-2%	1%	-2%	?
CCc1ccc(NC(=O)CCC(=O)Nc2nnc(C(C)C)s2)cc1	-3%	.	0%	9%	10%	?
